This note sets out measurements from PubChem BioAssay AID463173 (ICCB-Longwood Screening Facility, Harvard Medical School, 2010).

Structures are written as SMILES. The campaign covered roughly 52,000 compounds. About 4,300 (8.3%) were called active. The sample as a whole holds a higher share of actives than the screen did. Values without a mark were called inactive. Rule as the data show it: active = survival mostly below about 52% (no sharp cut-off); inactive = mostly above about 56%.

In the experiment the test system is DeltatarO mutant. Briefly: S. aureus survival, RN4220 and DeltatarO strains – OD600, teichoic acid synthesis inhibitors, primary screen (AID 463173). Particulars: S. aureus RN4220 wild type/DeltatarO growth, OD600, 18 h, hits give low values, screened at 18.75 µg/mL (by protocol).
`COc1cccc(OCC(=O)NC2CC(=O)N(c3cccc(OC)c3)C2)c1` (stereo not drawn): the survival is 106%.

`CCCN1C(=O)c2[nH]nc(-c3ccccc3O)c2C1c1cccc(OCc2ccccc2)c1` (stereo not drawn): the survival was 8% (active).

Take `O=C(Cn1c(-c2cccs2)cc2ccccc21)NCCCN1CCN(c2ccccc2F)CC1`: the survival was 69%.

With `Cc1cccc(NC(=O)CCCCCn2c(=O)[nH]c3ccsc3c2=O)c1`, the survival was 33% (active).

For the compound `COc1ccc(NC(=O)CCN2CCN(c3cccc(Cl)c3)CC2)cc1`, the survival was 67%.

Turning to `Cc1ccccc1NC(=O)c1c(NC(=O)c2ccccc2F)sc2c1CCC(C)C2` (stereo not drawn), the survival was 63%.

Turning to `Cc1ccc(CNC(=O)c2c[nH]n3c(=O)c(Cc4ccc(F)cc4Cl)c(C)nc23)cc1`, the survival was -13% (active).

`COC(=O)c1ccc(NC(=O)NC(C)c2c(-n3cccc3)sc(C)c2C)cc1` (stereo not drawn): the survival is 52%.

For `Cc1ccc(Nc2c(-c3cccs3)nc3nc(C)cc(C)n23)cc1`, the survival is 15% (active).

Turning to `COc1ccc(CCNC(=O)CCCCn2c(=O)c3ccccc3n(CC(=O)Nc3c(C)cccc3C)c2=O)cc1OC`, the survival was 115%.

Consider `COCCNC(=O)CSc1nc(-c2ccc(F)cc2)[nH]c1-c1ccc(Cl)cc1`, for which the survival was 71%.

For the compound `COc1ccc(-c2cc(C(F)(F)F)nc(SCC(=O)N3CCCCC3C)n2)cc1OC` (stereo not drawn), the survival was 52%.

On to `CCc1ccc(NC(=O)CSC2=Nc3ccccc3C3=NC(CCC(=O)NCc4ccccc4OC)C(=O)N23)cc1` (stereo not drawn), for which the survival is 55%.

Consider `Cc1cccc(C)c1NC(=O)c1csc2c1CCCC2`, for which the survival was 90%.

Turning to `COc1ccc(S(=O)(=O)Nc2cccc(-c3ccc(N4CCOCC4)nn3)c2)cc1F`, the survival was 88%.

`CCc1ccc(C(=O)c2cn(CC(=O)Nc3ccc4c(c3)OCO4)c3ccc(Cl)cc3c2=O)cc1`: the survival was 72%.

On to `O=C(NCc1ccccc1)c1ccc2c(c1)nc1n2CCOC1`, for which the survival was 84%.

`Cc1ccc(-n2ncc(C(=O)NCCCN3CCN(C)CC3)c2C2CCN(C(=O)OC(C)(C)C)CC2)cc1`: the survival is 96%.

In the case of `CCC(Sc1nc2nccnc2c(=O)n1Cc1ccccc1Cl)C(=O)NC1CCCCC1` (stereo not drawn), the survival is 99%.

As to `CCOc1ccc(N(C)C(CNS(=O)(=O)c2ccccc2)c2ccccc2)cc1` (stereo not drawn), the survival is 87%.

On to `COc1ccc(Cl)cc1N(C)C(=O)Cc1noc2ccc(C)cc12`, for which the survival was 50%.

As for `CC1(c2ccc(Cl)cc2Cl)OCC(Cn2cncn2)O1` (stereo not drawn), the survival was 83%.

In the case of `CC1CCCCN1C(=O)CSc1nnc(-c2ccccc2Cl)o1` (stereo not drawn), the survival was 74%.

`O=c1[nH]c2cc3c(cc2cc1CN(CCO)C(=S)Nc1cccc(Cl)c1)OCO3`: the survival was 69%.

As to `CCOC(=O)c1ccc(N2C(=O)c3n[nH]c(C)c3C2c2ccc(C(C)C)cc2)cc1` (stereo not drawn), the survival was 86%.

Turning to `COc1ccccc1CNC(=O)C1CCN(c2nnc(C)c3c(C)n(-c4ccccc4)nc23)CC1`, the survival is 104%.

Consider `Cc1nc(S(=O)(=O)N2CCN(c3ccccc3F)CC2)cn1C`, for which the survival was 117%.

`COc1cc2c(cc1NC(=O)COc1cc(C)ccc1C)oc1ccccc12`: the survival was 79%.

For `CCN(CC)CCCNC(=O)Cn1nc(N2CCN(c3ccccc3OC)CC2)ccc1=O`, the survival was 75%.

Take `CCCCCCNc1nc(Oc2ccccc2)nc(Oc2ccccc2)n1`: the survival is 62%.

With `CCn1c2ccccc2c2cc(CN3CCN(Cc4ccco4)CC3)ccc21`, the survival was 81%.

On to `CC(C)(C)C1CCc2c(sc(NC(=O)Cn3nnc(-c4ccccc4F)n3)c2C#N)C1` (stereo not drawn), for which the survival was 66%.

For the compound `CCC(=O)N1c2ccc(S(=O)(=O)CCC(=O)NCc3ccccc3OC)cc2CC1C` (stereo not drawn), the survival was 90%.

For the compound `CCc1ccc(NC(=O)Cn2c(=O)n(-c3cc(OC)c(OC)c(OC)c3)c(=O)c3ccccc32)cc1`, the survival is 72%.

For the compound `CCC1CN(C(=O)N2CCC(C(=O)N3CCN(c4ccccc4F)CC3)CC2)c2ccccc2O1` (stereo not drawn), the survival is 97%.

On to `Cc1cccn2c(Nc3ccccc3)c(-c3ccc(N4CCOCC4)cc3)nc12`, for which the survival was 113%.

As to `Cc1c(C(=O)Nc2ccc(F)cc2)oc2ccc(S(=O)(=O)N3CCCCCC3)cc12`, the survival was 99%.

Consider `COc1ccc(Cc2nc3ccc(C(=O)NCCc4ccc(OC)c(OC)c4)cc3o2)cc1`, for which the survival is 77%.

Consider `COc1ccc(S(=O)(=O)N2CCN(Cc3ccc4c(c3)OCO4)CC2)cc1OC`, for which the survival is 43% (active).

With `COc1ccc(NC(=O)c2noc3c2CCCC3)cc1Cl`, the survival was 83%.

`CC1CCN(S(=O)(=O)c2ccc3c(c2)CCN3C(=O)Nc2ccc(Br)cc2F)CC1`: the survival was 74%.

Regarding `CC(NC(=O)Nc1ccccc1C(F)(F)F)c1c(-n2cccc2)sc2c1CCCC2` (stereo not drawn), the survival was 104%.

Consider `CCOc1ccc(C(=O)Nc2ccc3oc(-c4ccncc4)nc3c2)cc1`, for which the survival was 74%.

In the case of `Cc1ccc(/C=C/C(=O)Nc2ccc3nc(N4CCC(C)CC4)cc(C)c3c2)cc1`, the survival is 122%.

For `Cc1nc(-c2cccc(NC(=O)Nc3ccccc3C(F)(F)F)c2)no1`, the survival was 130%.

Turning to `COc1cccc(C2C(C(=O)Nc3ccccc3OC)=C(C)Nc3nc4ccccc4n32)c1` (stereo not drawn), the survival was 51%.

On to `CC(C)c1ccc2occ(CC(=O)N(Cc3ccc(F)cc3)C3CCS(=O)(=O)C3)c2c1` (stereo not drawn), for which the survival was 61%.

As to `CC1=C(C(=O)Nc2ccc(C)cc2Cl)C2(CCCCCC2)OC1=O`, the survival is 89%.

Turning to `COc1ccc(NC(=O)CCc2c(C)nn(-c3ccc(N4CCCCC4)nn3)c2C)cc1Cl`, the survival is 87%.

Turning to `COc1ccc(-n2ccn(CC(=O)Nc3ccccc3C(F)(F)F)c(=O)c2=O)cc1OC`, the survival was 80%.

As to `COc1ccc(CCNC(=O)C(=O)NCC(c2ccco2)S(=O)(=O)c2ccc(C)cc2)cc1` (stereo not drawn), the survival is 134%.

As for `O=C(NCCO)C(=O)Nc1c2c(nn1-c1ccc(F)cc1)CSC2`, the survival was 82%.

On to `Cc1coc2cc3oc(=O)c(CCC(=O)NCc4ccc(Cl)cc4)c(C)c3cc12`, for which the survival is 69%.

For the compound `O=S1(=O)CCC(NNC(=S)Nc2ccccc2)C1` (stereo not drawn), the survival is 100%.

In the case of `COc1cc(OC)c(NC(=O)C(C)n2nc(-c3ccc(C)cc3)c3c(c2=O)CCCC3)cc1Cl` (stereo not drawn), the survival was 39% (active).

Turning to `COc1ccc(N2CCN(c3ncnc4c3nnn4C)CC2)cc1`, the survival was 0% (active).

For `CCOc1ccccc1CNC(=O)CCCN1C(=O)COc2ccc(C)cc21`, the survival was 93%.

Take `CCCS(=O)(=O)c1ncc(Cl)c(C(=O)Nc2scc(-c3ccccc3)c2C(=O)OCC)n1`: the survival was 25% (active).

`Cc1ccccc1Nc1c(-c2ccc(Br)o2)nc2ccc(Cl)cn12`: the survival is 37% (active).

Take `CCn1nc(C)c2c(-c3ccccc3)cc(=O)n(C(C)C(=O)NCCC(C)C)c21` (stereo not drawn): the survival was 99%.

For the compound `COCCCNC(=O)CSc1c2c(nc3ccc(Cl)cc13)CCCC2`, the survival was 68%.

On to `Cc1ccc(N2C(=O)C(CC(=O)Nc3ccc(F)cc3)N(CCC3=CCCCC3)C2=O)cc1` (stereo not drawn), for which the survival is 55% (active).

Regarding `Cc1cc(C)cc(NC(c2nnc(-c3cccc(F)c3)o2)c2ccc(F)cc2Cl)c1` (stereo not drawn), the survival is 48%.

On to `Cc1ccn2c(c1)nc(=O)c1cc(S(=O)(=O)N3CCC(C)CC3)c(Cl)cc12`, for which the survival was 87%.

Regarding `COc1ccc(-c2[nH]c(-c3ccc(C)cc3)nc2SCC(=O)NCC2CCCO2)cc1` (stereo not drawn), the survival was 82%.

For the compound `COc1ccc(OC)c(-c2cc(C(=O)Nc3c(C)nn(Cc4ccc(C)cc4)c3C)no2)c1`, the survival was 34% (active).

With `O=C1CSC(=S)N1C1CCS(=O)(=O)C1` (stereo not drawn), the survival is 97%.

Take `COc1ccc2oc(=O)c(C(=O)Nc3ccc(O)cc3)cc2c1`: the survival was 98%.

In the case of `Cc1cc(Br)ccc1NC(=O)CCNS(=O)(=O)c1cccc2nonc12`, the survival was 43% (active).

On to `CCN(CC)S(=O)(=O)c1ccc2oc(C(=O)NCc3ccccc3OC)c(C)c2c1`, for which the survival is 71%.

On to `CS(=O)(=O)c1ncc(Cl)c(C(=O)Nc2c(C(=O)Nc3ccccc3)oc3ccccc23)n1`, for which the survival is 55%.

On to `CCS(=O)(=O)c1cccc(C(=O)N2CCN(c3nc4c(C)ccc(Cl)c4s3)CC2)c1`, for which the survival was 78%.

With `CCSc1nnc(NC(=O)c2cc(=O)c3cc(C)ccc3o2)s1`, the survival was 86%.

With `Cc1ccc(NC(=O)CSc2n[nH]c(-c3ccc(F)cc3)n2)cc1F`, the survival is 128%.

Regarding `CCOC(=O)c1c(Nc2ccc(C)cc2)nnc(-c2ccccc2)c1-c1ccccc1`, the survival was 1% (active).

As to `O=C(c1ccccc1)N(Cc1nc2ccccc2c(=O)[nH]1)C1CCCC1`, the survival is 70%.

For `O=C(Nc1ccc(C(=O)OCc2cc(=O)n3c4c(sc3n2)CCCC4)cc1)c1ccccc1`, the survival is 25% (active).

Take `Cc1oc(-c2ccc(C(=O)NCc3ccccc3F)cc2)nc1COc1ccccc1`: the survival was 77%.

Turning to `COc1ccc(-c2nc(SCC(=O)NC3CCCC3)c(-c3ccc(OC)cc3)[nH]2)cc1`, the survival was 71%.

With `COc1cccc(C(=O)Oc2c(Sc3ccc(C)cc3)c(C)nn2C(C)(C)C)c1OC`, the survival is 21% (active).

As to `CC(C)(C)OC(=O)N1CCC(c2c(C(=O)NCc3ccco3)cnn2-c2ccccc2Cl)CC1`, the survival was 76%.

In the case of `CCc1ccc(NC(=O)CC2C(=O)NCCN2C(=O)c2ccccc2OC)cc1` (stereo not drawn), the survival was 109%.

`CCN(C(=O)c1oc2ccc(S(=O)(=O)N3CCCCCC3)cc2c1C)c1ccccc1`: the survival is 124%.

Regarding `CCc1cccc(NC(=O)Cn2c(=O)n(CCC(=O)NCC3CCCO3)c(=O)c3cc(OC)c(OC)cc32)c1` (stereo not drawn), the survival was 62%.

Turning to `COc1cc(NC(=O)C2CCN(S(=O)(=O)c3c(C)noc3/C=C/c3c(C)cc(C)cc3C)CC2)cc(OC)c1`, the survival was 78%.

For the compound `CC1CCC(Nc2nc3c(-c4ccc(Cl)cc4)nnn3c3ccccc23)CC1` (stereo not drawn), the survival is 8% (active).

As to `COC(=O)c1c(C)sc(-c2c(-c3ccc4c(c3)OCCO4)[nH]c3c2c(=O)n(C)c(=O)n3C)c1O`, the survival was 43% (active).

Turning to `COc1ccc(NC(=O)CSc2nc(-c3cccs3)cc(C(F)(F)F)n2)c(OC)c1`, the survival is 57%.

Regarding `Cc1cccc(N(C)S(=O)(=O)c2cc3[nH]c(=O)c(=O)[nH]c3cc2C)c1`, the survival is 88%.

`Cc1c(NC(=O)c2ccc(Br)o2)cccc1-c1nc2ccccc2o1`: the survival was 60%.

As to `CCCN(C(=O)c1cc2c(Cl)nc3ccccc3c2s1)c1cccc(C)c1`, the survival is 31% (active).

Take `COc1ccc(-c2noc(-c3ccc(N4CCCCC4C)c([N+](=O)[O-])c3)n2)cc1OC` (stereo not drawn): the survival is 104%.

Regarding `CC(C)(C)C(=O)OCc1cc(=O)n2nc(C3CCCCC3)sc2n1`, the survival was 80%.
